Bioassay records (PubChem BioAssay)
Mcl-1 Bim block: disrupts Bim peptide binding to human Mcl-1. Bead-based flow cytometry, Bim peptide-Mcl-1 binding. inhibition, % at 10 µM. hit rate 0.1% among 190,000. Q07820; in the data active = inhibition above about 40%
Target sequence (Q07820 whole entry, looked up): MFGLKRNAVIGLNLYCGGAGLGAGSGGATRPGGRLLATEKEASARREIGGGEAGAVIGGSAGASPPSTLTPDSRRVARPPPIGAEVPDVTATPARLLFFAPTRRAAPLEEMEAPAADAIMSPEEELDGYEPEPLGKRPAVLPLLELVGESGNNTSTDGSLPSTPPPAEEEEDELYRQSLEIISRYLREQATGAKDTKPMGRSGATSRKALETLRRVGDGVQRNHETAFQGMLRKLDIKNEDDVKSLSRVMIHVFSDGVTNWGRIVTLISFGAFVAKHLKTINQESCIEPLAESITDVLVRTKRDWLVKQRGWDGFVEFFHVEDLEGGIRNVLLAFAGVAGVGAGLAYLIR
m-calpain inh: blocks pig calpain II enzyme activity | AID 1236 | inhibition, % at 16 µM | purified calpain II, fluorogenic peptide substrate, 30 min | hit rate 0.37% among 220,000;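 active = inhibition above about 50%, limit read from the data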
p47phox inh: blocks human p47phox regulatory protein of NADPH oxidases; P14598; p47phox/p22phox peptide binding, fluorescence polarization, 2 h; inhibition, % at 24.7 µM; hit rate 0.53% among 220,000;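 active = inhibition above about 30%, limit read from the data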
Mcl1-Noxa inh: Mcl-1/Noxa interaction inhibition; Q07820; TR-FRET Mcl-1/Noxa peptide binding, 2 h; inhibition, % at 21.7 µM; hit rate 1.5% among 220,000;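 active = compounds that cut the protein-peptide binding signal by more than 50% relative to plate controls in a single-dose test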;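 note: His-tagged Mcl-1 with rhodamine Noxa BH3 peptide and terbium anti-His antibody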
Mcl1 Bid PPI: Mcl-1/Bid interaction inhibition; inhibition, % at 21.7 µM; Q07820; hit rate 0.97% among 220,000; TR-FRET Mcl-1/Bid-Dy647 peptide binding, 1536-well;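 active = compounds that cut the binding signal by more than half at the single screening dose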;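 note: His-tagged Mcl-1 with europium anti-His antibody binding Bid BH3 peptide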
14-3-3 Bad PPI: disrupts binding of bovine 14-3-3 zeta to phospho-Bad peptide. P63103. TR-FRET 14-3-3zeta/Dy647-pBad peptide displacement, 1 h. inhibition, % at 21.7 µM. hit rate 0.71% among 220,000. AID 781;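 active = inhibition above about 70%, limit read from the data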
Target sequence (P63103 whole entry, looked up): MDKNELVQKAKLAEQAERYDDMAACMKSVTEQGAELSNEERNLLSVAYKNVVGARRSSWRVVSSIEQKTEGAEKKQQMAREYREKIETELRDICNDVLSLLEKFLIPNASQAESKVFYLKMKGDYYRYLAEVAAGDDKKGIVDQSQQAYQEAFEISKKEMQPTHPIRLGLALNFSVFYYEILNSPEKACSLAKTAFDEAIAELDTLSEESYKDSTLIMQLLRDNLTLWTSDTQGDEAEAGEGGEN
Each line names hits and unclear results; the compound was inactive in the other large screens; ! = a repeat was not active; [ ] = remark or other dose. This is a sample that favours compounds with a hit; in the whole collection about 3.4% have one here.

Cc1cc(C2=NNC(=NCCc3ccccc3)SC2)c(C)n1-c1c(C)n(C)n(-c2ccccc2)c1=O	none (no result: Mcl-1 Bim block)
Cc1nc([N+](=O)[O-])cn1-c1nc2ccccn2c1[N+](=O)[O-]	none (no result: Mcl-1 Bim block)
COc1cccc(-c2cnc(NCc3cc(Cl)ccc3O)n2C)c1	m-calpain inh 55
c1ccc2c(c1)ncn2CCCCOc1ccc2c(c1)CCC2	Mcl1 Bid PPI 68.6
CC(=O)NC(c1cccs1)c1cc([N+](=O)[O-])c2cccnc2c1O (stereo unspecified)	Mcl1-Noxa inh 55
Cc1cc(C)c(S(=O)(=O)NCC2CCC(C(=O)NCCCN3CCOCC3)CC2)c(C)c1 (stereo unspecified)	p47phox inh 39
CN(C)c1ccc(/C=C2/C=C(c3ccc4c(c3)CCCC4)OC2=O)cc1	p47phox inh 45.2 (no result: Mcl-1 Bim block)
COc1ccc(N(C)S(=O)(=O)c2cccc(C(=O)NCC3CCCCC3)c2)cc1	m-calpain inh 54.7
O=C(CNC(=O)c1ccccc1Br)N/N=C/c1cc(Br)ccc1O	14-3-3 Bad PPI 93
CC(=O)CSc1cc(-c2ccccc2)nc2ncnn12	none (no result: Mcl-1 Bim block)
O=C(NCCN1CCCCCC1)C1CCCN1S(=O)(=O)c1cccc2nsnc12 (stereo unspecified)	none (no result: Mcl-1 Bim block)
O=C1C(C=NCc2ccncc2)=C(O)c2ccccc21	Mcl1 Bid PPI 96
CCn1c(=N)n(CC(=O)c2cccc([N+](=O)[O-])c2)c2ccccc21	14-3-3 Bad PPI 74.4[fluorescence artefact?]
Clc1ccc(-c2nnc3sc(-c4ccc(Br)o4)nn23)c(Cl)c1	none
CC1=CN2C(=N)/C(=C/c3ccc([N+](=O)[O-])o3)C(=O)N=C2S1	Mcl1-Noxa inh 64.7
CC(C)NC(=O)c1ccc(-n2c(=S)[nH]c3ccccc3c2=O)cc1	none
COc1cc(NC(=O)COC(=O)c2ccc(S(=O)(=O)N3CC(C)CC(C)C3)cc2)c(C)cc1[N+](=O)[O-] (stereo unspecified)	p47phox inh 39.5
COc1ccc(/C=N/NS(=O)(=O)c2ccc(C)cc2)cc1OC(=O)c1ccccc1	none
COc1cc(/C=N/n2cnc3c(sc4nc(C)cc(C)c43)c2=O)ccc1O	none (no result: Mcl-1 Bim block)
O=C(O)c1cc(N2N=C(C(F)(F)F)/C(=C/C=C/c3ccco3)C2=O)ccc1Cl	Mcl1-Noxa inh 106, Mcl1 Bid PPI 86
O=C(N/N=C/c1ccc2ncccc2c1)c1ccco1	Mcl1-Noxa inh 52
CCCCCCNC(=O)N[C@@H](C(=O)NCCC[C@H]1CN2C(=NC[C@@H]2Cc2ccccc2)N1CCc1cccc(OC)c1)C(C)C	p47phox inh 66 (no result: Mcl-1 Bim block)
N=C1CCC(=N)c2c1c(O)c1ccccc1c2O	p47phox inh 125.0, Mcl1-Noxa inh 76.3 (no result: Mcl-1 Bim block)
Cc1ccc(N2CCN(S(=O)(=O)c3ccc4c(c3)n(C)c(=O)c(=O)n4C)CC2C)cc1 (stereo unspecified)	none
Nc1ccc(N2CCCCC2)cc1N1CCCCC1	Mcl1-Noxa inh 75.7
Cc1ccc(NS(=O)(=O)c2cc(C(=O)NCCSC3CCCCC3)ccc2C)cc1	m-calpain inh 56.5
COC(=O)c1ccc(COC(=O)c2ccc(CS(=O)(=O)c3ccc(C)cc3)cc2)cc1	Mcl1 Bid PPI 80.9
Cc1sc(NC(=S)NC(=O)c2cccs2)nc1-c1ccc(C(C)C)cc1	m-calpain inh 62
CCCNC(=S)NCCN1CCCCC1	14-3-3 Bad PPI 73
C/C=C(/C)C(=O)Nc1cccc(C2=NOC3(C2)C[C@H](C(N)=O)N(C(=O)Cc2ccc([N+](=O)[O-])cc2)C3)c1 (stereo partly specified)	none (no result: Mcl-1 Bim block)
CCOC(=O)/C(C#N)=C/C=C1\C=Cc2ccccc2N1CC	p47phox inh 124.5
Cc1cc(C)c2c(=O)n(CC(=O)N3CCC(Cc4ccccc4)CC3)sc2n1	Mcl1-Noxa inh 59
COCCn1c(-c2ccccc2)cnc1SCC(=O)Nc1cccc2ccccc12	none
Cc1ccc2cc(/C=N/NC(=O)CN3CCOCC3)c(Cl)nc2c1	Mcl1 Bid PPI 74
CSc1ccccc1NC(=O)CN1CCN(Cc2ccccc2)CC1	none
CCCOc1ccc(C(=O)NCC(c2ccco2)N(C)C)cc1OC (stereo unspecified)	Mcl1 Bid PPI 94.8
O=C(c1ccc2c(c1)OCO2)N1CCCc2ccccc21	none
CCOc1cc(S(=O)(=O)Nc2ccccn2)ccc1F	Mcl-1 Bim block 50
COc1ccc(/C=N/N(C(C)=O)c2nc(-c3ccc(C)cc3)cs2)cc1	none
COc1ccccc1Oc1ccc(Oc2ccccc2OC)cc1	none
CC(/C=N/n1c(-c2cc(C)[nH]n2)n[nH]c1=S)=C\c1ccco1	none (no result: Mcl-1 Bim block)
CN(C(=O)COC(=O)CNC(=O)C12CC3CC(CC(C3)C1)C2)C1CCS(=O)(=O)C1 (stereo unspecified)	none
CSc1cccc(NC(=O)CSc2ccc(Cl)cc2)c1	m-calpain inh 51
O=C(Nc1cccc([N+](=O)[O-])c1)c1ccc(-c2ccccc2)cc1	none
CCC(=O)Nc1ccc(Cl)c(NC(=S)NC(=O)c2ccco2)c1	none
O=C(c1cnccn1)N(Cc1cccs1)C1(C(=O)NC2CCCC2)CCCCC1	none
CCOC(=O)C1(Cc2ccc(OC)cc2)CCN(C(=O)c2cccc3nccnc23)CC1	none
C=CCn1c(SCC(=O)c2[nH]c(C)c(C(=O)OCC)c2C)nc2scc(-c3ccc(OC)c(OC)c3)c2c1=O	Mcl1 Bid PPI 84, 14-3-3 Bad PPI 82
O=C1N=c2ccccc2=C1c1sc(Nc2ccc(O)cc2)nc1O	Mcl1-Noxa inh 83.0, 14-3-3 Bad PPI 82.9
CSc1ncc(Cl)c(C(=O)Nc2sc3c(c2C(=O)NCc2ccco2)CCCC3)n1	none
CCOC(=O)C1CCCN(c2c(N3CCN(c4cccc(Cl)c4)CC3)c(=O)c2=O)C1 (stereo unspecified)	Mcl1 Bid PPI 86.1
NC(=O)C1CCN(Cc2nc3ccccc3c(=O)[nH]2)CC1	p47phox inh 33.5
CC(=O)c1cc(CN2CCN(Cc3ccccc3)C(CCO)C2)cs1 (stereo unspecified)	none
CCCN(CC(=O)Nc1cc(Cl)cc(Cl)c1)CC(=O)Nc1ccc(F)c(F)c1F	none
Cc1ccc(C)c(NC(=S)N/N=C/C(C)c2ccccc2)c1 (stereo unspecified)	none
O=C(/C=C/c1cn(-c2ccccc2)nc1-c1cccnc1)NCCN1CCOCC1	14-3-3 Bad PPI 85
C/C(=N\NC(=O)c1ccc(Cl)cc1)c1cccs1	p47phox inh 38
NC(=O)[C@@H]1CCCNc2c(I)cc([N+](=O)[O-])cc2C(=O)N[C@@H](CO)C(=O)N[C@@H](Cc2ccc(O)cc2)C(=O)N1	none
O=C1N=c2ccccc2=C1c1sc(NS(=O)(=O)c2ccccc2)nc1O	none
N#CC(C#N)=C1NC2(CCCC2)Cc2ccccc21	none
CCNc1nc(NC(C)CC)nc(Oc2ccc(OCC)nn2)n1 (stereo unspecified)	none
CC(C)(C)c1cc(C(=O)NNc2cc(C(F)(F)F)ccc2Cl)n(Cc2ccccc2)n1	none (no result: Mcl-1 Bim block)
Cc1cc(C)c2nc(C(F)(F)F)nc(N3CC(C)OC(C)C3)c2c1 (stereo unspecified)	p47phox inh 44.9
O=C(NCc1ccco1)c1cccc(Nc2nc3ccc(Br)cc3[nH]2)c1	m-calpain inh 82
CCN(CC)S(=O)(=O)c1cc(NC(=O)CSc2nc3c(cc2C#N)C(=O)CC(C)(C)C3)ccc1C	none
C/C=C(\C)C(=O)NCCN1C2=NC[C@@H](Cc3ccccc3)N2C[C@H]1Cc1ccc(O)cc1	none
Cc1cc(NC(=O)/C=C/c2ccc(Cl)cc2)no1	none
